Source: ChEMBL document CHEMBL1157539, “Thousands of chemical starting points for antimalarial lead identification” (Nature, 2010)

Experiments:
Assay type in all cases: functional
Plasmodium falciparum [1] = experiment: GSK_TCMDC: Inhibition of Plasmodium falciparum 3D7 in whole red blood cells, using parasite LDH activity as an index of growth. Test compounds present at 2uM
Plasmodium falciparum [2] = experiment: GSK_TCMDC: Inhibition of Plasmodium falciparum Dd2 in whole red blood cells, using parasite LDH activity as an index of growth. Test compounds present at 2uM
HepG2 = experiment: GSK_TCMDC: Percent inhibition of human HepG2 cell line. Test compounds present at 10uM.

Structure (SMILES)	Inhibition (Plasmodium falciparum [1]) [%]	Inhibition (Plasmodium falciparum [2]) [%]	Inhibition (HepG2) [%]
CN1CCN(CC(=O)Nc2cccc(-c3ccc(-c4nc5cc(F)ccc5[nH]4)s3)c2)CC1	100	94	71
CC1(C)CC(NCCCCCCCOc2ccc(OCc3ccccc3)cc2)CC(C)(C)N1.Cl	100	73	99
Cc1cc(NC(=O)Nc2ccc3nc(C)oc3c2)c2cc(Cl)ccc2n1	100	57	0
O=C(Nc1cccc(CN2CCN(C(=O)c3ccccc3)CC2)c1)c1cccs1.O=C(O)C(F)(F)F	95	97	15
Cc1ccn2c(C(=O)N3CCN(c4cccc5c4nc(-c4ccoc4)n5Cc4ccccn4)CC3)c(C)nc2c1	98	99	2
COC(=O)CCCOc1cc(Cc2cnc(N)nc2N)cc(OC)c1OC	95	0	12
COc1cc(NCC(CN)Cc2ccc3c(c2)OCO3)nc2ccccc12.Cl (stereo not drawn)	94	6	41
Cc1ccccc1C(O)CNc1ccnc(Nc2cccc(C#N)c2)n1 (stereo not drawn)	94	12	22
O=C(O)C(F)(F)F.O=S(=O)(NCCN1CCCC1)c1ccc(-c2ccccc2CNC2Cc3ccccc3C2)cc1	95	67	19
Cc1ccn2c(N(Cc3ccccc3)C(=O)c3ccc(Cl)c(Cl)c3)c(-c3ccccc3)nc2c1	95	0	0
CN1CCC(NCc2ccc(-c3cccc(S(=O)(=O)NCC4CCCO4)c3)cc2)CC1.O=C(O)C(F)(F)F (stereo not drawn)	90	0	8
